The results in this text go back to PubChem BioAssay (EPA / NIEHS).

Values joined by “and” are separate entries in the source; they are usually repeats but may differ in a detail not shown here. Identical values can stand only once. Active and inactive are the calls of the source. How the source made its calls: active means hit-call score of the fitted dose curve at least 0.9, where 1 is the maximum; inactive means score below 0.9.

The nature of this assay: CCTE_Shafer_MEA_dev_correlation_coefficient_mean: CCTE's Neural Network Formation Assay for Mean Correlation Coefficient, Shafer Lab (AID 2284093).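 On AC50: well mean pairwise spike train correlation integrated as AUC over recording days 5 to 12.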 As for the experimental part: CCTE_Shafer_MEA_dev assay is conducted using Axion Biosystems 48 well microelectrode array (MEA) plates and Maestro recording system. Each well of the MEA plate contains a grid of 16 microelectrodes embedded in the culture surface. Electrically active cells, such as neurons, can be cultured over the electrodes, and electrical activity in these cells can be recorded extracellularly. The spontaneous firing of neurons is captured from each electrode on a microsecond timescale providing both temporally and spatially precise data. […] The CCTE_Shafer_MEA_dev assay uses primary cultures of rat cortical neurons. Recordings are made on days post-plating 5, 7, 9 and 12. As these cultures mature over time, neural networks develop functional activity and form cohesive networks in which electrical activity can be highly coordinated. CCTE_Shafer_MEA_dev_correlation_coefficient_mean is 1 of 19 assay components of the CCTE_Shafer_MEA_dev assay. It measures the correlation coefficent of spikes (action potential firings) between every pair of electrodes in a well during a recording in a microelectrode array (MEA) using Axion Biosystems Maestro 768 channel amplifier with the AxIS adaptive spike detector. The pairwise correlations are averaged across active electrodes to report a well-mean value. To collapse across multiple recordings made on days post-plating 5, 7, 9 and 12, the trapezoidal area-under-the-curve of the component is calculated.Data from the assay component CCTE_Shafer_MEA_dev_correlation_coefficient_mean was analyzed into 1 assay endpoint. This assay endpoint, CCTE_Shafer_MEA_dev_correlation_coefficient_mean, was analyzed in the negative analysis fitting direction relative to DMSO as the negative control and baseline of activity. Using a type of functional reporter, gain or loss-of-signal activity can be used to understand electrical activity.
On the day prior to culture, each well was coated thoroughly with 150 uL of 0.05% polyethyleneimine (PEI, Sigma Cat P3143) in 50 mM HEPES (Sigma Cat H7523) at a pH of 8. The plate was incubated at 37C for one hour. PEI was rinsed out with 500 uL of sterile water three times. Plates were stored at 4C until the day of culture. This culture was plated at a seeding density of 1.5 x 10^5 cells/well on a 48-well MEA plate, prepared as described above. Cells were administered via a 25 uL media/laminin ([…]; Sigma Cat L2020-1MG) drop directly onto the microelectrode array, as adding the cells with the laminin results in better attachment than pre-coating with laminin. After 2 hours, an additional 475 uL of cortical media was added and the cells returned to the incubator. Exposure starts at day 0 of plating and is continued over twelve days of network development until the experiment is terminated. Cells are fed with fresh medium on DIV 5 and 9, following the recordings on those days. The entire volume of media in the well is exchanged and any vehicle or compound treatment is renewed. Complete details are found in OP-NHEERL/ISTD/SBB/TJS/2015-03-r0 (available on request, email shafer.tim@epa.gov). Measurement of the electrical activity is non-invasive, and recordings can be made from the same plate over multiple different days of the culture. In cortical neurons, this allows for the measurement of extracellular action potentials over the period during which networks form in the MEA plate.
On to `c1ccc2c(c1)ccc1ccccc12`, for which the compound was called inactive.

Turning to `c1ccc2c(c1)Cc1ccccc1-2`, the call was inactive. With `CC(O)CO` (stereo not given), the compound was classed as inactive. As for `c1ccc2cc3c(ccc4ccccc43)cc2c1`, the compound was classed as inactive. Regarding `CC1=C(/C=C/C(C)=C/C=C/C(C)=C/C(=O)O)C(C)(C)CCC1`, the AC50 is 23.4 µM (active). `OCCC(F)(F)C(F)(F)C(F)(F)C(F)(F)C(F)(F)C(F)(F)F`: the compound was classed as inactive.

Take `CC#C[C@]1(O)CC[C@H]2[C@@H]3CCC4=CC(=O)CCC4=C3[C@@H](c3ccc(N(C)C)cc3)C[C@@]21C`: the AC50 was 6.26 µM (active) and 22.2 µM (active). Consider `CN1CCC[C@H]1c1cccnc1`, for which the compound was classed as inactive. The same measure, in the same setting: the same measure for `C=C(C)C(=O)OCCC(F)(F)C(F)(F)C(F)(F)C(F)(F)C(F)(F)C(F)(F)F`: “inactive”. For `OCCC(F)(F)C(F)(F)C(F)(F)C(F)(F)C(F)(F)C(F)(F)C(F)(F)C(F)(F)F`, the AC50 is 23.4 µM (active).
